PubChem BioAssay (EPA / NIEHS)
Records with an inconclusive call do not appear. Calls of active or inactive are those of the source. How the source made its calls, unless noted: active means hit-call score of the fitted dose curve at least 0.9, where 1 is the maximum; inconclusive means response in the unintended direction; inactive means score below 0.9.

Experiments:
[1] = target: Bile acid receptor (Homo sapiens) (UniProt Q96RI1); test: ATG_FXR_TRANS: Attagene TRANS-FACTORIAL HepG2 Assay for Farnesoid X Receptor (FXR) (AID 2282979); settings: HepG2 Attagene TRANS FXR-GAL4 reporter transcription;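 further: hits raise reporter mRNA above DMSO so AC50 marks FXR activation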
Bile acid receptor (Homo sapiens), sequence (Q96RI1 whole entry, looked up, the tested form may be a part): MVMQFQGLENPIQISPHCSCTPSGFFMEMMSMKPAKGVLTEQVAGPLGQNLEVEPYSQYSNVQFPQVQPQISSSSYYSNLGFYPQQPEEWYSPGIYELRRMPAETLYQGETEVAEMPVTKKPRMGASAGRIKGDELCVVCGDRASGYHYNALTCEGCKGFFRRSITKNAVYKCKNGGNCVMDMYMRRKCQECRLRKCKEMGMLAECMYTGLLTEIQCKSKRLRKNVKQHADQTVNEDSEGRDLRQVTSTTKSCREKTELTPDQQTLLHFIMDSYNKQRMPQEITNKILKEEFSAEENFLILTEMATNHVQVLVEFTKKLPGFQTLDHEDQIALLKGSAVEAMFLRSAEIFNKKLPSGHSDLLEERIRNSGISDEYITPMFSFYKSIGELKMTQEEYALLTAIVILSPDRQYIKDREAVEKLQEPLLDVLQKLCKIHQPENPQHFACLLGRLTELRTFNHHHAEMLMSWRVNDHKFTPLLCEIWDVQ
Summary of the method: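 Transient transfection of HepG2 with multiplexed GAL4-UAS reporter units; exogenous FXR-GAL4 chimera. Dose 24 h → TriZol RNA → oligo(dT) RT → PCR, 6-FAM primer extension, HpaI cut → CE. Gain vs DMSO.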

[2] = ATG_M_32_TRANS: Attagene TRANS-FACTORIAL HepG2 Assay for M32 Transcription Factor (Internal Marker) (AID 2282984); settings: HepG2 Attagene TRANS M32 internal marker reporter;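 further: transcript level of a background control reporter unit measured by RT-PCR and capillary electrophoresis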
Summary of the method: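 Cell-based TRANS-format assay in HepG2: exogenous chimeric GAL4 reporter units transiently expressed, compounds applied 24 h. Reporter mRNA detected by RT-PCR plus capillary electrophoresis; this readout is an internal background marker.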

[3] = target: Nuclear receptor subfamily 4 group A member 2 (Homo sapiens) (UniProt P43354); test: ATG_NURR1_TRANS: Attagene TRANS-FACTORIAL HepG2 Assay for human Nuclear Receptor Related Protein 1 (NURR1) (AID 2282985); settings: HepG2 Attagene TRANS reporter, mRNA readout
Nuclear receptor subfamily 4 group A member 2 (Homo sapiens), sequence (P43354 whole entry, looked up, the tested form may be a part): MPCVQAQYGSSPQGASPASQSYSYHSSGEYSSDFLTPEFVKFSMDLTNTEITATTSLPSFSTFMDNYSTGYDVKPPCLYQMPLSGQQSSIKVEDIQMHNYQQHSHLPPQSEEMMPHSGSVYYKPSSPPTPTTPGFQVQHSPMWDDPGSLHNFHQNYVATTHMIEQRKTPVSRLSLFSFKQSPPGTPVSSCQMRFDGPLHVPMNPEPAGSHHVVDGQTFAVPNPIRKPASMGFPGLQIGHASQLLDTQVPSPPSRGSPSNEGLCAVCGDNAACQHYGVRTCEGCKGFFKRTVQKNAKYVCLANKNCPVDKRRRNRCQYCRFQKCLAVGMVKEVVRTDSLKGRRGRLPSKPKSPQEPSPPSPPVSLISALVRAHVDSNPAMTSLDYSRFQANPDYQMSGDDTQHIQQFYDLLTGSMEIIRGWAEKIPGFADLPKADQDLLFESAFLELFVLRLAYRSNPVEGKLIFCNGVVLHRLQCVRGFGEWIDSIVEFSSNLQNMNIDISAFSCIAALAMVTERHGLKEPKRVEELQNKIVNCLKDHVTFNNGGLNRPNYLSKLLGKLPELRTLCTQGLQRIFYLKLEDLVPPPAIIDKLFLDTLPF
Summary of the method: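 Measures transcriptional activation by an exogenous NR-Gal4 chimera in transfected HepG2 liver cells. After 24 h, reporter RNA is reverse-transcribed, amplified and resolved by capillary electrophoresis; DMSO defines baseline.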

[4] = target: Transcriptional activator Myb (Homo sapiens) (UniProt P10242); test: ATG_Myb_CIS: Attagene CIS-FACTORIAL HepG2 Assay for human Myeloblastosis (Myb) Proto-Oncogene Transcription Factor (AID 2282986; active means hit-call score of the fitted dose curve at least 0.9, where 1 is the maximum; inactive means score below 0.9); settings: HepG2 Attagene CIS-FACTORIAL Myb reporter transcription; actives raise or lower the signal
Transcriptional activator Myb (Homo sapiens), sequence (P10242 whole entry, looked up): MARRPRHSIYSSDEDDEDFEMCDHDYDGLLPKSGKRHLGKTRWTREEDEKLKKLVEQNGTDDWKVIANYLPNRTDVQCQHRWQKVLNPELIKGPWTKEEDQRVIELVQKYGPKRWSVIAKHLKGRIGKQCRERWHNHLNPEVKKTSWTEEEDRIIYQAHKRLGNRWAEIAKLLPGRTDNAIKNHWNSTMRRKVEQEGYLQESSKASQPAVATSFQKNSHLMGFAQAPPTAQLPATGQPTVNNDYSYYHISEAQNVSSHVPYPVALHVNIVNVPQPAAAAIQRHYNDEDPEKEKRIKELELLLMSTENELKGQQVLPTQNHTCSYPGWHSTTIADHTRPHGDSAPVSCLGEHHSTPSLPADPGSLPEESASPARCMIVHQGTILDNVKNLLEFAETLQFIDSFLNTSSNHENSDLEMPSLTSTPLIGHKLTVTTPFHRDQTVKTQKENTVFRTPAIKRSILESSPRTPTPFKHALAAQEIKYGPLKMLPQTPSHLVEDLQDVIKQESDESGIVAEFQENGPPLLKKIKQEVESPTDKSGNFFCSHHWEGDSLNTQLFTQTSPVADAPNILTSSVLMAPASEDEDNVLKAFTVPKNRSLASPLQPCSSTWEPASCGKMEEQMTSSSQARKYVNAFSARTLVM
Summary of the method: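 Endogenous transcription factor activity at a Myb-responsive cis element is reported in human liver HepG2 cells after 24 h chemical treatment. Reporter mRNA is detected by RT-PCR and capillary electrophoresis fluorescence, with DMSO as baseline.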

[5] = ATG_NFI_CIS: Attagene CIS-FACTORIAL HepG2 Assay for human Nuclear Factor I (NFI) (AID 2282989; active means hit-call score of the fitted dose curve at least 0.9, where 1 is the maximum; inactive means score below 0.9); settings: HepG2 cis-regulatory reporter, NFI response element transcription; actives raise or lower the signal
Summary of the method: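 Endogenous TF activity in HepG2 cells transiently transfected with cis-element-driven multiplexed reporter units, read 24 h after dosing. Reporter mRNA quantified by RT-PCR, 6-FAM labelling, HpaI digestion and capillary electrophoresis; bidirectional fit versus DMSO.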

[6] = target: Hepatocyte nuclear factor 4-alpha (Homo sapiens) (UniProt P41235); test: ATG_HNF4a_TRANS: Attagene TRANS-FACTORIAL HepG2 Assay for human Hepatocyte Nuclear Factor 4 alpha (HNF4a) (AID 2282982); settings: HepG2 HNF4a transactivation reporter, mRNA readout
Hepatocyte nuclear factor 4-alpha (Homo sapiens), sequence (P41235 whole entry, looked up): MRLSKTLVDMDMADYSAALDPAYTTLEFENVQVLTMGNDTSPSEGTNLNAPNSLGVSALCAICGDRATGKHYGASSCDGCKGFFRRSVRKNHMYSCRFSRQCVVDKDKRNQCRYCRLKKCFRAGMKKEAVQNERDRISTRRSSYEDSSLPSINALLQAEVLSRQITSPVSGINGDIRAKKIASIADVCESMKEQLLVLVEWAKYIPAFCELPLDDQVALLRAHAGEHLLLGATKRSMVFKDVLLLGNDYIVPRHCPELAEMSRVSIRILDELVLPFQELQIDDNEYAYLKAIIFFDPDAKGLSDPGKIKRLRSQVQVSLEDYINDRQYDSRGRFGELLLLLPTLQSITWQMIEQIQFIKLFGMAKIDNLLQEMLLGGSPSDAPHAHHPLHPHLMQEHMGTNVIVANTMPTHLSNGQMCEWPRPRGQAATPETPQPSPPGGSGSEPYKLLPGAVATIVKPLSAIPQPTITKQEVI
Summary of the method: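 Multiplexed reporter assay: transfected HepG2, 24 h exposure, total RNA → oligo(dT) RT → PCR → 6-FAM extension → HpaI digest → CE fluorescence. DMSO = negative control.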

[7] = ATG_M_06_TRANS: Attagene TRANS-FACTORIAL HepG2 Assay for M06 Transcription Factor (Internal Marker) (AID 2282983); settings: HepG2 Attagene TRANS M06 internal marker reporter;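 further: reporter transcript level by RT-PCR then capillary electrophoresis fluorescence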
Summary of the method: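 Background control endpoint: reporter mRNA from transiently transfected HepG2 after 24 h dosing, detected by RT-PCR with capillary electrophoresis fluorescence. Analysed for gain versus DMSO.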

[8] = target: Nuclear respiratory factor 1 (Homo sapiens) (UniProt Q16656); test: ATG_NRF1_CIS: Attagene CIS-FACTORIAL HepG2 Assay for human Nuclear Respiratory Factor 1 (NRF1) Orphan Gene (AID 2282987; active means hit-call score of the fitted dose curve at least 0.9, where 1 is the maximum; inactive means score below 0.9); settings: HepG2 NRF1 cis-element reporter, Attagene multiplex; actives raise or lower the signal
Nuclear respiratory factor 1 (Homo sapiens), sequence (Q16656 whole entry, looked up): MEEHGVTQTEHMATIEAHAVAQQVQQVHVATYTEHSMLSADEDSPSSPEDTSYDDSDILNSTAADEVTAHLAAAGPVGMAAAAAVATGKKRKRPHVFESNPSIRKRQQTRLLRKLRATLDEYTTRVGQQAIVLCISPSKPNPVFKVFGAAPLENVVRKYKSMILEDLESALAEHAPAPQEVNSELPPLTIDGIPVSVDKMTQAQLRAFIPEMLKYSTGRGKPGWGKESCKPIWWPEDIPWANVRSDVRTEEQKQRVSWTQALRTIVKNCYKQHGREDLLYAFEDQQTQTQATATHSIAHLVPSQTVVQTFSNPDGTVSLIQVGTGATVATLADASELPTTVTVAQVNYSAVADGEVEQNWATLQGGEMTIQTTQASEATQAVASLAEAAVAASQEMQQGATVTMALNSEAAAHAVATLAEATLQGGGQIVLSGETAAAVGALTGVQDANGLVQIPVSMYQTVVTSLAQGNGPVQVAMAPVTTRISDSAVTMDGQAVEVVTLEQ
Summary of the method: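 Human hepatoma HepG2 cells carrying transfected promoter-regulated reporter units were incubated with test chemicals for 24 h. Reporter transcripts were measured by RT-PCR plus capillary electrophoresis, and endpoints derived by bidirectional fitting with DMSO as baseline.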

[9] = target: Oxysterols receptor LXR-alpha (Homo sapiens) (UniProt Q13133); test: ATG_LXRa_TRANS: Attagene TRANS-FACTORIAL HepG2 Assay for human Liver X Receptor alpha (LXRa) (AID 2282980); settings: HepG2 Attagene TRANS reporter, LXRa transactivation
Oxysterols receptor LXR-alpha (Homo sapiens), sequence (Q13133 whole entry, looked up, the tested form may be a part): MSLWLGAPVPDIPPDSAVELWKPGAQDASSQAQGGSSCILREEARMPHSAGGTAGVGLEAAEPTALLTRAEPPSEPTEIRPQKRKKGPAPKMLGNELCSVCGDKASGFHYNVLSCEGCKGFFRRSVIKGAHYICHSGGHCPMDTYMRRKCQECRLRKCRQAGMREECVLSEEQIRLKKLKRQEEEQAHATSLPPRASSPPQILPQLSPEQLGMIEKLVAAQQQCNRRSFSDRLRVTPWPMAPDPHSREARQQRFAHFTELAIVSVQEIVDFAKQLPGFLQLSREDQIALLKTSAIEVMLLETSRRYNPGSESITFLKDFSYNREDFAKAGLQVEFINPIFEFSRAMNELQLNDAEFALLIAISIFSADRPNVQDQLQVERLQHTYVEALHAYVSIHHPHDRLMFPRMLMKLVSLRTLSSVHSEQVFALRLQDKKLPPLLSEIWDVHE
Summary of the method: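 Transfect HepG2 with GAL4-UAS multiplex reporter constructs (TRANS format, chimeric receptor-GAL4); treat 24 h; extract RNA, reverse-transcribe, PCR-amplify, FAM-label, HpaI-digest; resolve fragments by capillary electrophoresis. Upward response vs DMSO.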

[10] = target: Oxysterols receptor LXR-beta (Homo sapiens) (UniProt P55055); test: ATG_LXRb_TRANS: Attagene TRANS-FACTORIAL HepG2 Assay for human Liver X Receptor beta (LXRb) (AID 2282981); settings: HepG2 Attagene TRANS GAL4-LXRb reporter, mRNA
Oxysterols receptor LXR-beta (Homo sapiens), sequence (P55055 whole entry, looked up, the tested form may be a part): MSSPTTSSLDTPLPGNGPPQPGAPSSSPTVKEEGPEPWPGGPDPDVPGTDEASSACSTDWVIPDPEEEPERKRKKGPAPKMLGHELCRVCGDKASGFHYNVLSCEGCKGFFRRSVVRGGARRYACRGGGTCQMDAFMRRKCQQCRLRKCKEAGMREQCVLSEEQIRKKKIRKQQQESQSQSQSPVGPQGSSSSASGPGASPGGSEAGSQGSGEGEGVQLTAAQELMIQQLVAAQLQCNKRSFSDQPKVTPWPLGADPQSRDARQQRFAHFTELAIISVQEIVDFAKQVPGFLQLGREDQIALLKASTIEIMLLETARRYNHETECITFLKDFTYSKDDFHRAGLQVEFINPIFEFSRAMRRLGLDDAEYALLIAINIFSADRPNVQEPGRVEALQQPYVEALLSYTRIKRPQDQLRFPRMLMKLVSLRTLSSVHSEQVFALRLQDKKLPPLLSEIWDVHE
Summary of the method: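 After 24 h of chemical treatment, transfected HepG2 cells yield total RNA; reporter cDNA is PCR-amplified, FAM-labelled, HpaI-cut and run on capillary electrophoresis. Signal reflects chimeric LXRb-Gal4 activity on GAL4-UAS reporters.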

Measured: AC50

C[Si]1(C)O[Si](C)(C)O[Si](C)(C)O[Si](C)(C)O1
inactive: [1] | [2] | [3] | [4] | [5]

Cc1cc(=O)[nH]c(=S)[nH]1
inactive: [1] | [6] | [7] | [3] | [4] | [8] | [5]

CCCCc1ccc2c(n1)[C@@H](c1ccc(OC)cc1C[C@H](C)C(=O)O)[C@H](C(=O)O)[C@H]2c1ccc2c(c1)OCO2
inactive: [1] | [9] | [10] | [2] | [4] | [8] | [5]

CCCCCCCCCCCCCCCC
inactive: [9] | [10] | [6] | [7] | [2] | [4] | [8] | [5]

Cc1c(C(=O)O)c(O)cc2c1C(=O)c1c(O)c([C@@H]3O[C@H](CO)[C@@H](O)[C@H](O)[C@H]3O)c(O)c(O)c1C2=O
inactive: [1] | [6] | [2] | [3] | [4] | [8] | [5]

O=C(O)CCCCC(=O)O
inactive: [1] | [10] | [6] | [2] | [3] | [4] | [8] | [5]

COc1cc(-c2nc(NC(=O)c3cc4cc(C)cc(C)c4n3CC(=O)O)sc2CCC2CCCCC2)c(OC)cc1Cl
inactive: [1] | [9] | [10] | [6] | [7] | [2] | [3]
active: [4] 24.2 µM | [5] 27 µM

CCOC(=O)C(C)(C)Oc1ccc(Cl)cc1
inactive: [1] | [9] | [2] | [3] | [4] | [8] | [5]

COc1cc(C=O)ccc1O
inactive: [1] | [4] | [5]

COCCOCCOC
inactive: [1] | [9] | [10] | [4] | [8] | [5]

CCc1c(C(=O)NN2CCCCC2)nn(-c2ccc(Cl)cc2Cl)c1-c1ccc(Br)cc1
active: [8] 7.79 µM
inactive: [1] | [2] | [3] | [4] | [5]

Cc1nc(C)nc(N2C[C@@H](C)N(c3ccnc([C@@H](C)O)n3)[C@@H](C)C2)n1
inactive: [1] | [10] | [7] | [2] | [4] | [8] | [5]

Cc1nc(-c2ccc3c(c2)CCN(CCC2CCC(NC(=O)/C=C/c4ccc(F)cc4)CC2)CC3)no1 (stereo not drawn)
inactive: [1] | [7] | [4] | [8] | [5]

CC(CO)OC(C)CO (stereo not drawn) (tested in a mixture with another compound)
inactive: [1] | [7] | [2] | [4] | [5]

CCCCCCCCCCCC(=O)OC
inactive: [1] | [9] | [10] | [6] | [7] | [3] | [4] | [8] | [5]

NS(=O)(=O)c1cc2c(cc1Cl)NCNS2(=O)=O
inactive: [9] | [10] | [6] | [7] | [2] | [3] | [4] | [5]

Cc1cc(NC(=O)C(=O)O)cc(C)c1Oc1ccc(O)c2c1CCC2
inactive: [1] | [10] | [6] | [7] | [2] | [3] | [4] | [8] | [5]

CC1(C)NC(=O)NC1=O
inactive: [9] | [10] | [6] | [7] | [2] | [3] | [4] | [5]

COc1cc(/C=C/C(=O)CC(=O)/C=C/c2ccc(O)c(OC)c2)ccc1O
inactive: [9] | [10] | [6] | [7] | [2] | [3] | [4] | [8]
active: [5] 33.4 µM
